Fluorescein fluor: compound fluoresces in the fluorescein spectral region; actives 0.91% (n = 59,000); Compound autofluorescence, 480/540 nm, fluorescein-equivalent; stronger effect = higher value; max fluorescein-equivalent concentration, M; AID 593; in the data active = max fluorescein-equivalent concentration above about 10 nM; inconclusive = between about 1.1 nM and that limit
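In this qHTS profile, compound fluorescence was measured with a 480 nm/540 nm filter pair following a 15-min room-temperature incubation in 100 mM Tris (pH 8.0). A six-point fluorescein series on each plate served for normalization.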
Rhodamine fluor: compound fluoresces in the rhodamine spectral region; Rhodamine-region fluorescence, 547/598 nm, Tris buffer; stronger effect = higher value; max dye-equivalent concentration, M; actives 0.05% (n = 59,000); in the data active = max dye-equivalent concentration above about 11 nM; inconclusive = between about 1.1 nM and that limit
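A six-point rhodamine series on each plate calibrates the signal. Compounds sit in 100 mM Tris (pH 8.0) for 15 min at ambient temperature before imaging through 547 nm/598 nm filters.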
A647 fluor: A647 region autofluorescence; Compound fluorescence, A647 channel (570/671 nm), Tris buffer; max dye-equivalent concentration, M; 59,000 tested, under 10 active; AID 592;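 also: values scaled relative to a standard on each plate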
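Spectral profiling of library compounds in pH 8.0 Tris: 15 min room-temperature incubation, single ex/em pair (570/671 nm), response normalized to Alexa 647 equivalents.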
Texas Red fluor: compound fluoresces in the Texas Red spectral region | Compound fluorescence, Texas Red channel, 547/618 nm; stronger effect = higher value | max dye-equivalent concentration, M | actives 0.06% (n = 59,000); in the data active = max dye-equivalent concentration above about 10 nM; inconclusive = between about 1.1 nM and that limit
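Dye-equivalent concentrations come from scaling compound signal (ex 547, em 618 nm) to six Texas Red standard concentrations run on every plate, after 15 min room-temperature incubation in pH 8.0 Tris (100 mM).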
Resorufin autofl: compound fluoresces in the resorufin spectral region; max dye-equivalent concentration, M; AID 588; actives 0.04% (n = 59,000); Compound fluorescence, resorufin region 547/598 nm, buffer; stronger effect = higher value
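Intrinsic fluorescence profiled in the resorufin window (ex 547 nm, em 598 nm) after 15 min at room temperature in pH 8.0 Tris buffer (100 mM); responses normalized against a six-point resorufin standard series as dye-equivalent concentration.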
A488 autofl: compound fluoresces in the A488 spectral region | compound autofluorescence, A488 spectral region, dye equivalency; Compound Type: qHTS ECL - MLSMR | max dye equivalency, M | actives 0.1% (n = 59,000)
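Compound autofluorescence was read in 100 mM Tris pH 8.0 after 15 min at room temperature, ex 480 nm/em 540 nm. Intensities were converted to A488 dye-equivalent concentration using an on-plate six-point A488 standard curve.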
Active calls of the source: *. This is a sample that favours compounds with a hit; in the whole collection about 0.96% have one here. Unless noted, no rule for the calls is given here.

For CCNc1c2c3c(cccc3n(C)c1=O)C(=O)c1ccccc1-2 the results were Fluorescein fluor 2.5e-06M*, Rhodamine fluor 1.2e-08M*, A647 fluor 4.2e-09, Texas Red fluor inconclusive, Resorufin autofl inconclusive and A488 autofl 1.4e-07M*.
`COc1ccccc1NC(=O)c1cc2ccc(O)cc2o/c1=N\O` gave Fluorescein fluor 1.5e-08M*, Rhodamine fluor inactive, A647 fluor 3.4e-08, Texas Red fluor inactive, Resorufin autofl inactive and A488 autofl inactive.
CCOC(=O)c1cnc(-n2nc(C)cc2C)nc1NC was read as Fluorescein fluor 1e-08M*, Rhodamine fluor inactive, A647 fluor 1.8e-09, Texas Red fluor inactive, Resorufin autofl inactive and A488 autofl inactive.
For CN(C)CCCNc1cc(O)c2c(c1O)C(=O)c1ccccc1C2=O the results were Fluorescein fluor inconclusive, Rhodamine fluor 1.8e-08M*, A647 fluor 5e-09, Texas Red fluor 4.6e-08M*, Resorufin autofl 1.3e-08M* and A488 autofl inactive.
Screening CN(C)c1ccc(/C=C/c2ccncc2)cc1 returned Fluorescein fluor 1.2e-08M*, Rhodamine fluor inactive, A647 fluor 2.6e-08, Texas Red fluor inactive, Resorufin autofl inactive and A488 autofl inactive.
For CCN[C@@H]1C[C@H](N)[C@H](O[C@H]2OC(CN)=CC[C@H]2N)[C@@H](O)[C@H]1O[C@H]1OC[C@@](C)(O)[C@@H](NC)[C@@H]1O the results were Fluorescein fluor 2.4e-08M*, Rhodamine fluor inactive, A647 fluor 1e-09, Texas Red fluor inactive, Resorufin autofl inactive and A488 autofl inactive.
For COc1cccc(Cn2c(=O)cnc3cnc(Oc4cccc(Cl)c4)nc32)c1 the results were Fluorescein fluor inactive, Rhodamine fluor inactive, A647 fluor 1e-09, Texas Red fluor inactive, Resorufin autofl inactive and A488 autofl inactive.
`CCC[C@@H]1O[C@@H]2C[C@@H]3[C@@H]4CCC5=CC(=O)C=C[C@@]5(C)[C@H]4[C@H](O)C[C@@]3(C)[C@@]2(C(=O)CO)O1` gave Fluorescein fluor inactive, Rhodamine fluor inactive, A647 fluor 1.4e-09, Texas Red fluor inconclusive, Resorufin autofl inactive and A488 autofl inactive.
`NC(=O)N1c2ccccc2C=Cc2ccccc21` gave Fluorescein fluor inconclusive, Rhodamine fluor inactive, A647 fluor 3.8e-08, Texas Red fluor inactive, Resorufin autofl inactive and A488 autofl inactive.
CCCC1C2CN(C(C)C)CC=C2C(C#N)=C(N)C1(C#N)C#N (configuration not stated) was read as Fluorescein fluor 5.1e-08M*, Rhodamine fluor inactive, A647 fluor 1.3e-08, Texas Red fluor inconclusive, Resorufin autofl inactive and A488 autofl inconclusive.
CCCCCCc1cc2cc(-c3nnc(-c4ccccc4O)o3)c(=O)oc2cc1O was read as Fluorescein fluor 2.6e-08M*, Rhodamine fluor inactive, A647 fluor 4.3e-08, Texas Red fluor inactive, Resorufin autofl inactive and A488 autofl inactive.
`COc1ccc(C2C(C(C)=O)=C(C)N=c3s/c(=C/c4ccc5c(c4)OCO5)c(=O)n32)cc1` (configuration not stated) gave Fluorescein fluor 1.2e-08M*, Rhodamine fluor inactive, A647 fluor 1.5e-09, Texas Red fluor inactive, Resorufin autofl inactive and A488 autofl inactive.
COc1cccc(Cn2c(=O)cnc3cnc(N(C)C)nc32)c1 was read as Fluorescein fluor inconclusive, Rhodamine fluor inactive, A647 fluor 3.2e-08, Texas Red fluor inactive, Resorufin autofl inactive and A488 autofl inactive.
CC(=O)[C@H]1[C@H]2[C@H](C(=O)[C@@H]3OC[C@H]2O3)[C@@H]2c3ccccc3C=CN12 was read as Fluorescein fluor inconclusive, Rhodamine fluor inactive, A647 fluor 1.6e-08, Texas Red fluor inactive, Resorufin autofl inactive and A488 autofl inactive.
Screening Cc1cc(C)c2c(=O)[nH]c(=O)n(Cc3ccccc3)c2n1 returned Fluorescein fluor 1.3e-08M*, Rhodamine fluor inactive, A647 fluor 1.2e-08, Texas Red fluor inactive, Resorufin autofl inactive and A488 autofl inactive.
NC(=O)C1=CN([C@@H]2O[C@@H](COP(=O)(O)OP(=O)(O)OC[C@@H]3O[C@H](n4cnc5c(N)ncnc54)[C@@H](OP(=O)(O)O)[C@@H]3O)[C@H](O)[C@@H]2O)C=CC1 was read as Fluorescein fluor inconclusive, Rhodamine fluor inactive, A647 fluor 4.9e-08, Texas Red fluor inactive, Resorufin autofl inactive and A488 autofl inactive.
Screening COc1cccc(NS(=O)(=O)c2ccc3c(c2)n(C)c(=O)c(=O)n3C)c1 returned Fluorescein fluor inactive, Rhodamine fluor inactive, A647 fluor 1e-09, Texas Red fluor inactive, Resorufin autofl inactive and A488 autofl inactive.
CC1=C(C#N)C(c2ccoc2)C(C(=O)OCc2ccccc2)=C(N)S1 (configuration not stated) was read as Fluorescein fluor inactive, Rhodamine fluor inactive, A647 fluor 7.1e-09, Texas Red fluor inactive, Resorufin autofl inactive and A488 autofl inactive.
O=C1CCC[C@H]1C(=O)Nc1ccc2ccccc2c1 was read as Fluorescein fluor inactive, Rhodamine fluor inactive, A647 fluor 3.2e-08, Texas Red fluor inactive, Resorufin autofl inactive and A488 autofl inactive.
Screening Cc1nnc(S(=O)(=O)c2ccc(N=Nc3c(N)nc(N)nc3N)cc2)s1 returned Fluorescein fluor inactive, Rhodamine fluor inactive, A647 fluor 3e-08, Texas Red fluor inactive, Resorufin autofl inactive and A488 autofl inactive.
For O=c1c(O)c(-c2cccs2)oc2ccccc12 the results were Fluorescein fluor 3.2e-08M*, Rhodamine fluor inactive, A647 fluor 1.2e-09, Texas Red fluor inconclusive, Resorufin autofl inactive and A488 autofl inconclusive.
Screening CCCCCCCCCCCCCCC/C=C\[C@H](O)[C@@H](NC(=O)CCCCCCCCCCCCC)OC (tested in a mixture with another compound) returned Fluorescein fluor inconclusive, Rhodamine fluor inactive, A647 fluor 5.2e-08, Texas Red fluor inconclusive, Resorufin autofl inactive and A488 autofl inactive.
`N#CC(C(=O)NC1CCCCC1)c1nc2ccccc2nc1N1CCCCC1` (configuration not stated) gave Fluorescein fluor inconclusive, Rhodamine fluor inactive, A647 fluor 2.2e-08, Texas Red fluor inactive, Resorufin autofl inactive and A488 autofl inactive.
